Compounds with a hit are over-represented: about 3.2% of the library has one in this group of screens.
CDK5 inh – blocks human CDK5/p35 kinase activity | AID 488839 | inhibition, % at 10 µM | actives 0.01% (n = 330,000) | Recombinant CDK5/p35, ADP-Glo luminescence, 60 min;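 active means highest replicate inhibition of at least 50% and at least 75% of replicates reaching 50%; inconclusive means only one of the two criteria met; inactive means both criteria failed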;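 further: plate controls were DMSO neutral control for no effect and GW8510 at 10 µM for full effect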
dFosB act-1 – mouse delta FosB homodimer activation. AID 493131. purified delta FosB, TAMRA-CDK5 oligo fluorescence polarization; percent of positive-control signal above neutral wells. actives 0.99% (n = 340,000). activation, % at 25 µM;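 active means mean activation above about 17%, with every replicate also reaching it, limit read from the data, passing the limit was not always enough; inconclusive means only one of the two conditions met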
Target sequence (P13346 whole entry, looked up): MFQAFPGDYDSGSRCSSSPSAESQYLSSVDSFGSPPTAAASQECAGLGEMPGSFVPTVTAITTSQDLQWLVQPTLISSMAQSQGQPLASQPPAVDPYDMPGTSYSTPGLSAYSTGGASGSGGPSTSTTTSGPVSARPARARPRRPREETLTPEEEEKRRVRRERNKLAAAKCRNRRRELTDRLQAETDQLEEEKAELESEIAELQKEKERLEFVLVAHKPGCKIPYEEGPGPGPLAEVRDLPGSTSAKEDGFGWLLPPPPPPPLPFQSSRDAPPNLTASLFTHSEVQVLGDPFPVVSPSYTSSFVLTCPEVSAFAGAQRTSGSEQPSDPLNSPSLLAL
DYRK1A inh – blocks rat Dyrk1A kinase activity; ADP-Glo luminescence, NFATc1 peptide; inhibition, % at 12.5 µM; actives 0.43% (n = 310,000); in the data active means inhibition above about 50%;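 further: plate controls were vehicle with enzyme for no effect and no enzyme for full effect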
Rtt109 Vps75 – C. albicans Rtt109 histone acetyltransferase inhibition; Q5AAJ8; purified Rtt109/Vps75, ThioGlo CoA-SH fluorescence, 4 h; inhibition, % at 34.9 µM; actives 0.16% (n = 330,000); AID 540336;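 active means inhibition of at least 50% in every replicate; inconclusive means best replicate reaches 50% inhibition but some replicates fall short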
SMARCA2 act – increases SMARCA2 function in MMTV reporter cells; activation, % at 9.1 µM; AID 652017; actives 1% (n = 370,000); MG213 cells, MMTV-luciferase reporter, dexamethasone, overnight; in the data active means activation above about 7.8%;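 further: 0% = vehicle wells and 100% = reference activator wells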
esBAF inh – SWI/SNF esBAF complex inhibition. actives 2% (n = 350,000). mouse ES cells, Bmi1-luciferase knock-in reporter, 24 h; 100% = twice the neutral-well signal. reporter increase, % at 12.5 µM; in the data active means activation above about 40%; inconclusive means no clear call, values can overlap the other calls;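 further: 0% = median of the plate's neutral control wells and 100% = double that signal; a rise in the Bmi1 reporter signal indicates esBAF inhibition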
dFosB act-2 – activators of mouse delta FosB homodimer DNA binding. 2,400 tested, under 10 active. shares compounds with dFosB act-1. AID 588690. purified delta FosB, TAMRA-CDK5 oligo fluorescence polarization; normalised: neutral wells 0, positive control 100. activation, % at 24.9 µM;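 active means highest replicate activation at or above 34% and every replicate reaching that threshold; inconclusive means meets only one of the two criteria; inactive means meets neither criterion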;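 further: higher polarization means more probe DNA bound by delta FosB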
* hit, by the source's call; ? = inconclusive; . = no result shown.

SMILES	CDK5 inh	dFosB act-1	DYRK1A inh	Rtt109 Vps75	SMARCA2 act	esBAF inh	dFosB act-2
CCOc1ccc(OCC(=O)Nc2ccc(N3CCCCC3)cc2)cc1	-3	-9	-8	-3	0	2	.
COc1ccc(C(O)c2nc(-c3cc4ccccc4o3)cs2)cc1 (centres undefined)	.	.	.	.	-2	19	.
COc1ccccc1-c1cnc2c(c1)C(=O)N([C@H](C)CO)C[C@@H](C)[C@@H](CN(C)C(C)=O)O2	.	.	.	.	.	0	.
Nc1nc(CN2CCc3ccccc3C2)nc(Nc2ccccc2)n1	1	27*	2	8	-1	2	8
O=C(Cn1nc(-c2ccccc2)ccc1=O)Nc1ccc(-n2cnnn2)cc1	2	58*	1	-12	-1	-5	2
C[C@@H]1CN([C@@H](C)CO)C(=O)Cc2cc(NS(C)(=O)=O)ccc2O[C@H]1CN(C)S(=O)(=O)c1ccccc1	.	.	.	.	.	0	.
CCNC(=O)C[C@@H]1CC[C@@H]2[C@@H](COc3ccc(NC(=O)Nc4ccc(C)cc4)cc3C(=O)N2C)O1	.	.	.	.	.	5	.
COCC(=O)Nc1ccc2c(c1)OC[C@@H](C)N(CC1CC1)C[C@H](C)[C@@H](OC)CN(C)C2=O	.	.	.	.	.	3	.
COCC(=O)N(C)C[C@@H]1Oc2ncc(-c3ccccc3C)cc2C(=O)N([C@@H](C)CO)C[C@H]1C	.	.	.	.	.	4	.
O=C(c1ccc(Cn2c(=S)[nH]c3ccc(Br)cc3c2=O)cc1)N1CCN(C2CCCCC2)CC1	0	31*	-7	1	0	-3	5
C[C@H](CO)N1C[C@H](C)[C@H](CN(C)C(=O)Cc2cccnc2)Oc2ncc(-c3cncnc3)cc2C1=O	.	.	.	.	.	1	.
CN(C)c1ccc(CNn2cnnc2SCC(=O)NC(C)(C)C)cc1	0	-7	-1	18	-3	-1	.
O=C(Nc1ccccc1)N[C@H]1CC[C@@H](CCNS(=O)(=O)c2cccc(F)c2)O[C@@H]1CO	.	.	.	.	.	2	.
O=C(CSc1nnc(NC(=O)c2ccco2)s1)NC1CCCCC1	1	22*	-2	-2	1	25	7
C[C@@H]1CN([C@@H](C)CO)S(=O)(=O)c2ccc(-c3ccccc3F)cc2O[C@H]1CN(C)Cc1ccncc1	.	.	.	.	.	-1	.
COc1cc(NC(=O)CSc2nc(C3CC3)nc3ccccc23)cc(OC)c1	-1	88*	1	2	0	-13	4
COc1ccc(S(=O)(=O)Nc2ccc3c(c2)OC[C@@H](C)N(C(=O)NC(C)C)C[C@@H](C)[C@H](OC)CN(C)C3=O)cc1	.	.	.	.	.	1	.
CC(=O)c1cn(-c2ccc(Cl)cc2)c(=O)n(Cc2ccc(Br)cc2)c1=O	1	27*	-1	-6	3	.	1
COc1ccc(Br)cc1CNC(=O)C1CCN(c2nnc(N3CCCC3=O)s2)CC1	1	43*	-4	5	0	4	2
Cc1ccc(S(=O)(=O)N(C)C[C@@H]2OCCCC[C@@H](C)Oc3ccc(NC(=O)CCC(F)(F)F)cc3C(=O)N([C@@H](C)CO)C[C@@H]2C)cc1	.	.	.	.	.	8	.
C/C(=C\C=C(C#N)C#N)c1cc(C#N)c(N)o1	4	84*	-1	-3	0	.	?
COc1ccc(/C=N/n2cnc3c([nH]c4ccc(C)cc43)c2=O)cc1CN1CCCC1	0	42*	16	4	2	17	2
CCCCc1nnc(NC(=O)c2ccc3c(=O)n4c(nc3c2)CCC4)s1	1	-17	-10	-2	-2	1	.
O=C(C[C@H]1C/C=C\CC[C@@H](Cc2ccc(F)cc2)C(=O)O[C@@H](c2ccccc2)CNC1=O)N[C@@H](CO)Cc1ccccc1	-1	116*	10	4	-1	2	0
Nc1nc(CSCCO)nc(Nc2ccccc2)n1	0	-6	-2	0	1	21	.
SMILES	CDK5 inh	dFosB act-1	DYRK1A inh	Rtt109 Vps75	SMARCA2 act	esBAF inh	dFosB act-2
CN(C)c1nc(N)nc(CSc2nc3cc(Cl)ccc3o2)n1	3	28*	-6	-6	-2	?	6
COc1ccc(C(=O)Nc2cccc(/C(C)=N/NC(=O)c3ccc([N+](=O)[O-])c(C)c3)c2)cc1OC	-1	0	1	3	-1	24	.
O=C(NCC[C@@H]1CC[C@@H](NS(=O)(=O)c2ccc(Oc3ccccc3)cc2)[C@@H](CO)O1)C1CC1	.	.	.	.	.	7	.
O=C(Cn1nc(-c2ccc3c(c2)OCCO3)ccc1=O)Nc1ccc(-n2cnnn2)cc1	-4	81*	-2	2	-3	.	6
Cc1nnc(NC(=O)COc2ccccc2)s1	5	0	-10	.	0	3	.
NC(=O)c1nsc(C(=O)N(c2ccccc2)C(C(=O)NCc2ccc(F)cc2)c2ccc(O)cc2)c1N (centres undefined)	0	44*	3	-17	-2	-4	3
COc1ccc(-c2noc(-c3csc([C@@H]4C[C@H](O)[C@@H](CO)O4)n3)n2)cc1OC	.	.	.	.	4	37	.
CC(C)[C@@H]1CN=C(N)N1C[C@@H]1CCCN1C[C@H](C)N1C[C@@H](Cc2ccccc2)N(CCc2ccc(Cl)c(Cl)c2)C1=N	3	20*	.	-8	.	1	-1
CC(C)C[C@@H](CN1CCCC1CN1C(=S)NC[C@@H]1Cc1ccc(O)cc1)N1C[C@H](Cc2ccccc2)N(CC2CCCCCC2)C1=S (some centres undefined)	-1	45*	.	-4	6	5	5
O=C(N/N=C/C=C\c1ccccc1[N+](=O)[O-])c1cc(-c2ccc3ccccc3c2)n[nH]1	-1	25*	-2	.	3	37	2
Nc1ccccc1-c1nnn(CC(=O)Nc2ccc3c(c2)OCCO3)n1	-1	6	0	-1	-3	2	.
COc1cccc(-c2csc(NC(=O)C3CC3)n2)c1	1	-6	20	4	3	61*	.
CN(C)CCN(C(=O)c1cccc2ccccc12)c1nc2cc3c(cc2s1)OCO3	-1	41*	1	36	-1	-8	0
COc1cc(NC(=O)CCCn2c(=S)[nH]c3ccccc3c2=O)cc(OC)c1OC	0	-11	.	-2	-3	-4	.
O=C(Cc1ccccc1)NNc1c2ccccc2nc2ccccc12	-3	-5	21	-2	2	.	.
Cc1cc(-c2nc3ncccc3o2)ccc1NC(=S)NC(=O)c1ccco1	0	25*	-2	-14	2	.	0
O=C(Nc1ccc(-c2nnn(CC(=O)N3CCN(C(=O)c4ccco4)CC3)n2)cc1)c1ccc(F)cc1	2	35*	2	10	-2	5	5
C[C@H](CO)N1C[C@H](C)[C@H](CN(C)C(=O)c2cc(-c3ccccc3)on2)OCc2cn(nn2)CCCC1=O	.	.	.	.	.	-1	.

Screens as filed in PubChem BioAssay.
